# From PubChem BioAssay
# Calls of active or inactive are those of the source.
# How the values were obtained:
# [1] = binders of probe aFSTL3 on microarray, primary screen, stem cell growth factor project, biochemical, small-molecule microarray, fluorescence 635/667 (AID 1064); conditions: higher = more signal;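 note: measures binding of the biotinylated anti-FSTL3 antibody to printed compounds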
# [2] = binders from COS7 lysate, DM2A8 probe, primary screen, torsin A project, cell lysate, small-molecule microarray, fluorescence 635/667 (AID 1065); conditions: higher = more signal, COS7 lysate expressing mutant human TOR1A
# [3] = binders of probe aFGF2 on microarray, primary screen, stem cell growth factor project, biochemical, small-molecule microarray, fluorescence 635/667 (AID 1067); conditions: higher = more signal;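 note: measures binding of biotinylated aFGF2 protein to printed compounds on slides; z-score merges feature fluorescence and signal-to-noise across triplicate slides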
# [4] = binders of probe aFGF10 on microarray, primary screen, stem cell growth factor project, biochemical, small-molecule microarray, fluorescence 635/667 (AID 1071); conditions: higher = more signal;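 note: score merges 667 nm spot intensity and signal to noise from triplicate slides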
# [5] = biological target: Neurogenic locus notch homolog protein 2 (Homo sapiens) (UniProt Q04721); assay: Notch2 binders on small-molecule microarrays, primary screen, biochemical, small-molecule microarray, 635 nm fluorescence, stem cell growth factors (AID 1073); conditions: Notch2 binding, higher = more signal
# [6] = biological target: Pro-neuregulin-1, membrane-bound isoform (Homo sapiens) (UniProt Q02297); assay: NRG1 binders on small-molecule microarrays, primary screen, psychiatric disease protein project, biochemical, small-molecule microarray, fluorescence 635/667 (AID 1075); conditions: NRG1 binding, 635 nm fluorescence, higher = more signal;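 note: score combines 667 nm spot fluorescence with signal to noise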
# [7] = test system: Neuregulin-1 EGF-like domain; assay: binders of neuregulin-1 EGF-like domain, primary screen, biochemical, small-molecule microarray, 635 nm fluorescence (AID 1081); conditions: small-molecule microarray binding, higher = more signal;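 note: binding of the protein to compounds printed on small-molecule microarray slides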
# [8] = FRG1 promoter luciferase signal modulators, primary screen, FRG1 inhibition for FSHD, cell-based, C2C12 myotubes, firefly/Renilla luciferase, luminescence (AID 1084); conditions: higher = more signal, called active from +8 up or from −8 down
# [9] = binders of probe aFST on microarray, primary screen, stem cell growth factor project, biochemical, small-molecule microarray, fluorescence 635/667 (AID 1086); conditions: higher = more signal;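 note: score merges 667 nm fluorescence with signal-to-noise of each printed compound spot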
# [10] = binders of probe aHhip on microarray, primary screen, stem cell growth factor project, biochemical, small-molecule microarray, fluorescence 635/667 (AID 1087); conditions: higher = more signal;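 note: score merges spot fluorescence at 667nm with spot signal to noise ratio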
# [11] = test system: PRMT1 (protein arginine N-methyltransferase 1); assay: PRMT1 binders on small-molecule microarrays, primary screen, biochemical, small-molecule microarray, 635 nm fluorescence (AID 1088); conditions: small-molecule microarray binding, higher = more signal;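 note: binding of Prmt1 protein to compounds spotted on small-molecule microarray slides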
# [12] = yeast growth modulation, basal conditions, primary screen, YJM789 clinical isolate, OD600, 24 h (AID 1089);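 note: growth of clinical yeast isolate S. cerevisiae YJM 789 seeded 1000 cells per well; test concentration not given here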; conditions: S. cerevisiae YJM789 growth, higher = more signal, called active from +8 up or from −8 down
# [13] = fission yeast growth modulation, primary screen, strain 972, OD600, 24 h, no modulator (AID 1090);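 note: basal condition with compound alone and no growth modifier present; test concentration not given here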; conditions: S. pombe 972 growth, higher = more signal, called active from +8 up or from −8 down
# [14] = S. cerevisiae growth modulation with rapamycin, primary screen, strain BY4716, OD600, 96 h (AID 1091); conditions: higher = more signal, called active from +8 up or from −8 down; note: test concentration not given here
# [15] = biological target: Torsin-1A-interacting protein 2 (Homo sapiens) (UniProt Q8NFQ8); assay: LULL1 binders on small-molecule microarray, primary screen, cell lysate, human LULL1 lysate, 635/667 nm fluorescence (AID 1092); conditions: hLULL1 lysate binding, 635 nm fluorescence, higher = more signal;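 note: probe is lysate of COS7 cells overexpressing human LULL1; score merges per-feature 667 nm fluorescence with signal-to-noise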
# [16] = E. coli growth modulation, two-sided OD650, primary screen, E. coli filamentation project, strain DRC41, 24 h (AID 1093); conditions: OD650, 24 h, higher = more signal, called active from +8 up or from −8 down;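 note: MC1000 strain lacking acrAB efflux and sulA so SOS filamentation is blocked; test concentration not given here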
# [17] = small-molecule microarray binders of probe aLefty2, primary screen, biochemical, biotinylated probe, 635/667 nm fluorescence (AID 1094); conditions: higher = more signal;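 note: score merges spot fluorescence near 667 nm with spot signal-to-noise ratio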
# [18] = test system: Noggin (protein binding on small-molecule microarray); assay: Noggin binders on small-molecule microarray, primary screen, biochemical, 635/667 nm fluorescence (AID 1095); conditions: 635 nm fluorescence, higher = more signal;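 note: score merges 667 nm feature fluorescence with signal to noise over triplicate slides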
# [19] = biological target: Neurogenic locus notch homolog protein 3 (Homo sapiens) (UniProt Q9UM47); assay: NOTCH3 binders on small-molecule microarray, primary screen, biochemical, 635/667 nm fluorescence (AID 1096); conditions: NOTCH3 binding, 635 nm fluorescence, higher = more signal
# [20] = small-molecule microarray binders of probe aEGFR, primary screen, biochemical, biotinylated probe, 635/667 nm fluorescence (AID 1097); conditions: higher = more signal;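 note: probe is a biotinylated anti-EGFR antibody binding compounds printed on slides; score combines fluorescence near 667 nm and signal to noise of each spot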
# Torsin-1A-interacting protein 2 (Homo sapiens), sequence (Q8NFQ8 whole entry, looked up): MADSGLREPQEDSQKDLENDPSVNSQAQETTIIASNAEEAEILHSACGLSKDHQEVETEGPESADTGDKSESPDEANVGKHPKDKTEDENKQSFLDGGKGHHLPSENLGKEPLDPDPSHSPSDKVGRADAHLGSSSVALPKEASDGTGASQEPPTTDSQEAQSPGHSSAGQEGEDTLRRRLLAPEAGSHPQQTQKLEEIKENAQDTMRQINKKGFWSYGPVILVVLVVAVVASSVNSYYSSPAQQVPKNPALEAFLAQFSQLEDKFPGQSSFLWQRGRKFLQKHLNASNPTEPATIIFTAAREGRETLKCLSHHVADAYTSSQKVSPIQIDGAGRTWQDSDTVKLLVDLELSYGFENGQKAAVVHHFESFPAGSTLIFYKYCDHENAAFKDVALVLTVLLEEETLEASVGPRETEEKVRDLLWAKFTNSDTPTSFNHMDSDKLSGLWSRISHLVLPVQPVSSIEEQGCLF
# Neurogenic locus notch homolog protein 3 (Homo sapiens), sequence (Q9UM47 whole entry, looked up): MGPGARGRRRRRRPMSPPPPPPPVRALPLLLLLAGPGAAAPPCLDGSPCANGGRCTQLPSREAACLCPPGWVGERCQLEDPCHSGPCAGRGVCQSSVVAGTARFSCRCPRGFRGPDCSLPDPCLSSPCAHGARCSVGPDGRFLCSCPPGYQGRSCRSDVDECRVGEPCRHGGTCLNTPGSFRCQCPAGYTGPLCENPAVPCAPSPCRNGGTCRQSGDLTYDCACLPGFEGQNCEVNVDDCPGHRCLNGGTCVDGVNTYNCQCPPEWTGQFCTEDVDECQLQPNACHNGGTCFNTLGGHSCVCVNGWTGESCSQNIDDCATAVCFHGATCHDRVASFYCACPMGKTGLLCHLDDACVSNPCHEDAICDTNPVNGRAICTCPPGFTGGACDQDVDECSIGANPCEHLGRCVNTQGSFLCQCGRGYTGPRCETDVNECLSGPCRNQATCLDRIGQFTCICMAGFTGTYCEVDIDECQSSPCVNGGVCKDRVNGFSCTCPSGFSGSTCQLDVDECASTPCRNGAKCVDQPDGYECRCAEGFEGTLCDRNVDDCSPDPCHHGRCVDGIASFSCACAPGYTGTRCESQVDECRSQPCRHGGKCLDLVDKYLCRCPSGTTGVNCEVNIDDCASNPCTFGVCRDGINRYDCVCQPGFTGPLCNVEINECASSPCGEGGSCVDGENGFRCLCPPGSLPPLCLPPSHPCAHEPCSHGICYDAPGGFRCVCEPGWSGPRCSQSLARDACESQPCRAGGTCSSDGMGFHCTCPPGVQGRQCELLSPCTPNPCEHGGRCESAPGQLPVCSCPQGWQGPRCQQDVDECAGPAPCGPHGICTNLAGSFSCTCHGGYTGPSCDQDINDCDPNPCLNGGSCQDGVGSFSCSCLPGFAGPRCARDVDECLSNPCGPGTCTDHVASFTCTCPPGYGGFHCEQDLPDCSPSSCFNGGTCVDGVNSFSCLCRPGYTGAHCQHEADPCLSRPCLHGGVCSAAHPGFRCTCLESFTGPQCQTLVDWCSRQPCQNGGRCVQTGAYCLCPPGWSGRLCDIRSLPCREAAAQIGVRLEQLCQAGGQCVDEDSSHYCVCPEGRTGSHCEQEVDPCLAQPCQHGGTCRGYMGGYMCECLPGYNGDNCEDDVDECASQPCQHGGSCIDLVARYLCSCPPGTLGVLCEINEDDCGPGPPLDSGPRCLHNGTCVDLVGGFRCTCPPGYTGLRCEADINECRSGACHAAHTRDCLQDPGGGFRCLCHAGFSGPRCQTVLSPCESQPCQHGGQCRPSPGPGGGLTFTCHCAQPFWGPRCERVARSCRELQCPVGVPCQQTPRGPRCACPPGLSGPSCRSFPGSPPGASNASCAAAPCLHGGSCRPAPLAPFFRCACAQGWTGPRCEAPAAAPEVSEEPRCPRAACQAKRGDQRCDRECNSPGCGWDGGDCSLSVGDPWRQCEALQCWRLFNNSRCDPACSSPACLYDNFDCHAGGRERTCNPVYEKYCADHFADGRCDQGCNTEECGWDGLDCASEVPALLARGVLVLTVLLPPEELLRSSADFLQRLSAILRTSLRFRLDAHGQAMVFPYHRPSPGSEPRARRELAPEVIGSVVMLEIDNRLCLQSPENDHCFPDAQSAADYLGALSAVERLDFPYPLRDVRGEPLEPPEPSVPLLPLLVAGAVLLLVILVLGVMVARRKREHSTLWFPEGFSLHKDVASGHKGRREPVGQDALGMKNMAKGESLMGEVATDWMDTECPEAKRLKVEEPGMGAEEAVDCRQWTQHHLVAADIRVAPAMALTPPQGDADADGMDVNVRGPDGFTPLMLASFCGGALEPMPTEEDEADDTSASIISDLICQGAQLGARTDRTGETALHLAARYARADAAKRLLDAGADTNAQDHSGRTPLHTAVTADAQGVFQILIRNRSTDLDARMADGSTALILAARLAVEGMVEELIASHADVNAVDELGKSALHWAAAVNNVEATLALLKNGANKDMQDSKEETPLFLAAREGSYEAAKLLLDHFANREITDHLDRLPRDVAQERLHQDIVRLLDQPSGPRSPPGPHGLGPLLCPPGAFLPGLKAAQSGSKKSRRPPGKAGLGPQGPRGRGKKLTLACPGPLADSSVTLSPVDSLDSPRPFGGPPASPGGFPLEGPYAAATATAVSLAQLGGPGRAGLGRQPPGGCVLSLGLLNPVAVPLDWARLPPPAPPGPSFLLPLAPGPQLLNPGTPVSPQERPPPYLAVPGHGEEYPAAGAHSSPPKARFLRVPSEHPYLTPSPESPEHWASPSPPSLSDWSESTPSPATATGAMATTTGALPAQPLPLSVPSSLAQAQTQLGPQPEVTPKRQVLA
# Pro-neuregulin-1, membrane-bound isoform (Homo sapiens), sequence (Q02297 whole entry, looked up, the tested form may be a part, canonical isoform): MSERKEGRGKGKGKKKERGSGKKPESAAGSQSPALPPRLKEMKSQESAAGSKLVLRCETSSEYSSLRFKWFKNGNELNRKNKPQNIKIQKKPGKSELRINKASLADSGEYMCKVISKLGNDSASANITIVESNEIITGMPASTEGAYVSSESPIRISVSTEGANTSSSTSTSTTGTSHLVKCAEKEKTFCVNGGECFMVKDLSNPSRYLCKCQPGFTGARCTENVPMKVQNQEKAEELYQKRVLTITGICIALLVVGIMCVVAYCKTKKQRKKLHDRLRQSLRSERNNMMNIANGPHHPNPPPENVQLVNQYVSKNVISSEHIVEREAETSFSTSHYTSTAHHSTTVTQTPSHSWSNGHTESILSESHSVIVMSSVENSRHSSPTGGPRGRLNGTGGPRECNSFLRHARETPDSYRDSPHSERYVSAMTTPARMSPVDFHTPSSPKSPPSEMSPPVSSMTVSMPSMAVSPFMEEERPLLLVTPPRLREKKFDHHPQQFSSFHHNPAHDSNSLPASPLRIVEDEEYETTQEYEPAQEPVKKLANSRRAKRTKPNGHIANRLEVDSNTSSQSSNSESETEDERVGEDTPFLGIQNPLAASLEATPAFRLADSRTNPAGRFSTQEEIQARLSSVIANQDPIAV
Structure (SMILES),composite z-score [1],composite z-score [2],composite z-score [3],composite z-score [4],composite z-score [5],composite z-score [6],composite z-score [7],z-score [8],composite z-score [9],composite z-score [10],composite z-score [11],z-score [12],z-score [13],z-score [14],composite z-score [15],z-score [16],composite z-score [17],composite z-score [18],composite z-score [19],composite z-score [20]
COc1ccc([Si](C)(C)[C@H]2[C@H](CCn3cc([C@H](O)c4ccccc4)nn3)O[C@@]3(C(=O)N(C)c4ccccc43)[C@@H]2C)cc1,0.0044,0.165,-0.0418,-0.209,-0.623,0.104,0.553,-1.36 (inactive),-0.619,-0.199,-0.133,-2.61 (inactive),0.644 (inactive),-0.254 (inactive),0.446,0.271 (inactive),-0.0317,0.176,0.133,-0.171
C#CCNCc1ccccc1,-0.443,0.0591,-0.114,0.227,0.461,-0.358,0.0262,0.938 (inactive),-0.115,-0.236,-0.0993,-0.514 (inactive),-0.749 (inactive),-0.157 (inactive),-0.0541,-0.276 (inactive),-0.161,0.235,0.527,-0.0435
CC(c1ccccc1)C(O)C1C=CC2C(=O)N(C)C(=O)C2N1NC(=O)OC(C)(C)C (stereo not given),0.301,0.518,0.225,0.626,1.21,1.91,1.17,1.89 (inactive),1.14,-0.0645,1.39,0.476 (inactive),0.0391 (inactive),0.299 (inactive),3.43,0.0596 (inactive),0.12,0.01,1.05,-0.0859
COC(=O)[C@@]1(Cc2ccc(OC)cc2)[C@H]2c3cc(C(=O)N4CCCC4)n(CCCNc4ncc(C(F)(F)F)cc4Cl)c3C[C@H]2CN1C(=O)c1ccccc1,0.965,0.103,0.578,0.583,1.7,1.71,0.709,2.95 (inactive),2.32,1.31,0.0457,-0.496 (inactive),1.11 (inactive),1.35 (inactive),1.8,-0.537 (inactive),0.987,0.341,0.656,0.939
CCCCCCc1nc(-c2ccc(-c3ccc(Cl)c(Cl)c3)o2)c(C)c2c1[Si](C(C)C)(C(C)C)OC2,-0.495,-0.866,-0.144,-0.475,-0.363,0.0643,-0.416,0.333 (inactive),-0.0878,0.0505,0.337,-0.972 (inactive),-3.62 (inactive),0.0962 (inactive),0.703,-0.0336 (inactive),-0.259,-0.123,-0.243,-0.233
C=CC[C@@]1(C(=O)N2CCCCC2)N=C(c2ccc(OCCCO)cc2)O[C@@H]1c1ccccc1N=[N+]=[N-],0.292,-0.0912,-0.0198,0.555,1.55,1.4,1.23,-0.546 (inactive),0.833,-0.0618,1.54,-0.989 (inactive),-0.577 (inactive),1.13 (inactive),3.23,1.07 (inactive),0.286,0.564,1.13,0.14
O[C@@H](Cc1ccccc1)[C@@H](/C=C/C1CC1)NCc1cccc(Cl)c1,1.53,0.0563,-0.224,-0.813,-1.43,-0.146,-0.344,-0.715 (inactive),-0.699,-0.0994,-0.534,-2.26 (inactive),-19 (active),-2.31 (inactive),-0.44,-0.59 (inactive),0.0558,-1.08,-0.419,-0.296
O=C(CS)NCCCCCNC(=O)[C@H]1C[C@H]2C(=O)NCC(=O)N2[C@H]1c1cccc(OCCO)c1,0.656,-0.498,-0.0579,-0.461,-1.2,1.33,0.375,3.3 (inactive),-0.793,-0.176,0.151,-0.881 (inactive),0.145 (inactive),-0.336 (inactive),0.556,0.663 (inactive),-0.0778,0.262,-0.154,-0.0987
CC(=CC1CCCCC1)[C@@H](NC(=O)c1cccnc1)c1ccc(-c2ccccc2)cc1,0.365,-0.545,0.0021,-0.25,0.142,0.0657,-0.362,-0.972 (inactive),0.281,-0.194,-0.0028,1.36 (inactive),0.92 (inactive),2.06 (inactive),1.16,-2.18 (inactive),-0.0042,-0.18,0.298,-0.222
CCCCC(O)C1C=CC2C(=O)N(C)C(=O)C2N1N1CCCCC1 (stereo not given),0.515,0.314,0.0311,0.591,1.56,1.12,1.42,0.733 (inactive),1.3,-0.0618,0.506,0.882 (inactive),1.05 (inactive),1.97 (inactive),2.84,-1.1 (inactive),0.365,0.277,0.967,0.197
